TRb-SRC2 inh – qHTS for Inhibitors of the Interaction of Thyroid Hormone Receptor and Steroid Receptor Coregulator 2. Potency, µM (series often up to 106 µM), inactives show top-dose activity change, negative = inhibition, usual class: inhibitors. Thyroid hormone receptor beta (Homo sapiens), P10828. actives 0.065% (n = 280,000). TRbeta-SRC2 peptide binding, fluorescence polarization; receptor liganded with 1 µM T3;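 further: plate controls were bound peptide for no effect and peptide without receptor for full effect; nearly all actives have a fitted effect of over 50% in size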
Target sequence (P10828 whole entry, looked up): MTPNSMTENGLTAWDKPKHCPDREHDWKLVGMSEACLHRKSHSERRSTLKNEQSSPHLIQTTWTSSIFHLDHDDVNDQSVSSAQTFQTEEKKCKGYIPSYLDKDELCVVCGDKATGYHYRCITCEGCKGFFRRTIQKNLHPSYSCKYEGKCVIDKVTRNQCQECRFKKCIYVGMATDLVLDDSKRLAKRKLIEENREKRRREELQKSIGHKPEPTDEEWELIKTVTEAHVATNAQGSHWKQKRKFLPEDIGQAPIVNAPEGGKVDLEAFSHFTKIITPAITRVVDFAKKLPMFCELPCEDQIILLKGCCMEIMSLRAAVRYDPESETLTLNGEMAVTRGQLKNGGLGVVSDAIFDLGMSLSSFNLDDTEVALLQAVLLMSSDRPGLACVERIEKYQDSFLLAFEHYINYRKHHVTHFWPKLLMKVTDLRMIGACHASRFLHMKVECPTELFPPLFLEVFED
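Binding of a 20-amino-acid Texas Red SRC2 peptide (20 nM) to TRb ligand-binding domain (0.6 uM) with agonist T3 at 1 uM was followed by fluorescence polarization after a 5 hr room-temperature incubation.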
TexasRed fluor – Total Fluorescence Counterscreen for Inhibitors of the Interaction of Thyroid Hormone Receptor and Steroid Receptor Coregulator 2; TRb/SRC2 Texas Red total fluorescence interference; Potency, µM (top dose mostly 106 µM), for inactives: at the highest dose fluorescence change, negative = quenching; actives 0.29% (n = 280,000); AID 1479, 2009; active means well fitted curve in either direction with a large enough effect; inconclusive means small, poorly fitted or top-dose-only effect
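Flags fluorescent or light-absorbing compounds by total fluorescence, S + 2P, at 555 nm excitation and 632 nm emission. Mixture: 20 nM Texas Red SRC2 peptide, 0.6 uM human TRb LBD, 1 uM T3, 5% DMSO; compound exposure 5 h at ambient temperature.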
Tau fibril ThT – qHTS for Inhibitors of Tau Fibril Formation, Thioflavin T Binding | Microtubule-associated protein tau (Homo sapiens), P10636 | recombinant tau K18 P301L, heparin-induced fibrillization, ThT fluorescence | Potency, µM (titrated, usually from 57.4 µM), for inactives: top-dose activity, negative = inhibition, hits mostly inhibitors | actives 2.1% (n = 270,000) | AID 1460, 2008; further: nearly all actives have a fitted effect of over 55% in size
Target sequence (P10636 561-689 P618L limits assumed): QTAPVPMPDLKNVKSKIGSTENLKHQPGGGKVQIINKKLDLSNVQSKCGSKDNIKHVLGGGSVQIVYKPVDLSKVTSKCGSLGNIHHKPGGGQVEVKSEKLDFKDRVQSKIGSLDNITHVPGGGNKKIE
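ThT emission at 510 nm, taken 1 hr after adding 30 uM dye, quantifies aggregates formed when 20 uM heparin acts on human tau K18 P301L for 6 hr at 37 C.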
Tau fluor counter – Counterscreen qHTS for Inhibitors of Tau Fibril Formation, Fluorescence Polarization | tau K18 P301L (four-repeat tau fragment) Alexa594 fluorescence, heparin fibrillization | AID 1463, 2008 | Potency, µM (doses to about 57.7 µM), without a hit: at the top dose activity change, negative = decrease | actives 0.93% (n = 280,000); further: nearly all actives have a fitted effect of over 55% in size
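Human K18 P301L tau (15 uM unlabeled plus 0.24 uM Alexa 594-labeled, final) in 100 mM sodium acetate pH 7 was mixed with compound and 20 uM heparin and incubated 6 hr at 37 C.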
JMJD2E inh – qHTS Assay for Inhibitors of Human Jumonji Domain Containing 2E (JMJD2E); JMJD2E catalytic domain, FDH-coupled NADH fluorescence (FDH is formaldehyde dehydrogenase); Potency, µM (series often up to 57.1 µM), for the others: at the highest dose activity change, negative = inhibition, most hits filed as inhibitors; actives 1.6% (n = 230,000); AID 2147, 2009; active means well fitted inhibition curve with a large enough effect, not every such curve was filed as active; inconclusive means small, poorly fitted or top-dose-only effect, or another doubt; inactive means no such curve, though single readings can be large or run the other way;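 further: 0% = wells with enzyme and -100% = buffer wells without enzyme; nearly all actives have a fitted effect of over 50% in size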
Tau FP inhib – qHTS for Inhibitors of Tau Fibril Formation, Fluorescence Polarization; actives 0.39% (n = 280,000); Microtubule-associated protein tau (Homo sapiens), P10636; Potency, µM (highest dose often 57.7 µM), inactives show at the top dose activity, negative = inhibition, hits mostly inhibitors; K18 P301L tau heparin fibrillization, Alexa594 FP, 6 h; further: nearly all actives have a fitted effect of over 55% in size
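Steps: dispense K18 P301L tau (15 uM plus 0.24 uM Alexa 594 tracer, final) in pH 7 sodium acetate; add compound; add heparin (20 uM final); incubate 6 hr, 37 C; add ThT (30 uM final); after 1 hr ambient, read FP.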
* hit, by the source's call; [ ] = dose if it differs, or a comment. Compounds with a hit are over-represented: about 3.5% of the library has one in this group of screens. Unless noted, the call rests on the fitted dose curve; in most records, active means well fitted curve in the direction sought with a large enough effect; inconclusive means small, poorly fitted or top-dose-only effect, or another doubt; inactive means no such curve, though single readings can be large; an effect the other way counts as inactive or inconclusive. Unless noted, on the % scale 0 is the no-effect control and ±100 the full control effect; potency means the concentration at half of the fitted maximal effect.

`CCC(=O)C1=C(c2ccccc2)N(C(=O)CC)n2c(nnc2C2CCCCC2)S1` gave TRb-SRC2 inh -7.0%, TexasRed fluor 0.7%, Tau fibril ThT -9.5%, Tau fluor counter -5.9% and Tau FP inhib -12.7%.
Cc1ccc(C)c(N2CCN(c3ncnc4c3nc3n4CCCC3)CC2)c1 was read as TRb-SRC2 inh -7.1%, TexasRed fluor 20µM*[quencher], Tau fibril ThT -27.9%, Tau fluor counter -16.1% and Tau FP inhib 3.3%.
COc1ccc(C)cc1NC(=O)c1cc2c(=O)n3ccccc3nc2n1C was read as TRb-SRC2 inh -1.9%, TexasRed fluor 0.6%, Tau fibril ThT -1.2%, Tau fluor counter 5.1%, JMJD2E inh inconclusive and Tau FP inhib 3.0%.
Screening CCCCOc1cccc(C(=O)N2CCN(CCc3ccncc3)CC2)c1 returned TRb-SRC2 inh -2.8%, TexasRed fluor 6.5%, Tau fibril ThT 2.0%, Tau fluor counter 4.5% and Tau FP inhib -1.6%.
CCOC(=O)c1c(NC(=O)/C=C/c2ccc(OCC)cc2)sc(C(C)=O)c1C was read as TRb-SRC2 inh 2.5%, TexasRed fluor -1.2%, Tau fibril ThT -10.3%, Tau fluor counter -5.6% and Tau FP inhib -2.9%.
For CC(C)COP(=O)(OCC(C)C)C(O)c1ccc2c(c1)OCO2 (configuration not stated) the results were TRb-SRC2 inh 6.7%, TexasRed fluor -1.1%, Tau fibril ThT -7.6%, Tau fluor counter -3.1%, JMJD2E inh 10.2% and Tau FP inhib -1.3%.
For COc1ccc(NC(=O)C2CCN(C3=NS(=O)(=O)C(c4ccc(C)c(C)c4)=C3C)CC2)c(OC)c1 the results were TRb-SRC2 inh inconclusive, TexasRed fluor 224µM*[quencher], Tau fibril ThT inconclusive, Tau fluor counter -24.2% and Tau FP inhib 10.3%.
Screening COc1ccc(/C=N\NC(=O)c2cccc(Br)c2)c(OC)c1 returned TRb-SRC2 inh -1.2%, TexasRed fluor -0.9%, Tau fibril ThT -3.8%, Tau fluor counter -11.7%, JMJD2E inh 1.6% and Tau FP inhib -3.2%.
For COc1ccc(C2CC(=O)N3CN(c4ccccc4F)CSC3=C2C#N)cc1OC (configuration not stated) the results were TRb-SRC2 inh 2.3%, TexasRed fluor -8.7%, Tau fibril ThT 28.2µM*, Tau fluor counter -24.4%, JMJD2E inh 28.2µM* and Tau FP inhib inconclusive.
`COc1ccc(CNC(=O)COC(=O)Cc2ccc(Cl)cc2Cl)cc1` gave TRb-SRC2 inh inconclusive, TexasRed fluor 35.5µM*[quencher], Tau fibril ThT -0.6%, Tau fluor counter -3.0%, JMJD2E inh 1.0% and Tau FP inhib 0.2%.
`CCOC(=O)N1CCc2c(sc3c2C(=O)NC(c2ccc(N(C)C)cc2)N3)C1` (configuration not stated) gave TRb-SRC2 inh 0.2%, TexasRed fluor -5.3%, Tau fibril ThT 0.891µM*, Tau fluor counter -15.2% and Tau FP inhib -19.1%.
COCCN(CCOC)c1nc(C)nc2c1nc(-c1ccccc1)n2CCCN1CCCCC1C (configuration not stated) was read as TRb-SRC2 inh -2.6%, TexasRed fluor 1.3%, Tau fibril ThT 4.8%, Tau fluor counter -8.2%, JMJD2E inh inconclusive and Tau FP inhib -5.9%.
`Cc1ccc(NC(=O)CSc2nnc(-c3cccnc3)s2)cc1` gave TRb-SRC2 inh inconclusive, TexasRed fluor 0.316µM*[quencher], Tau fibril ThT -15.0%, Tau fluor counter -11.9%, JMJD2E inh -0.5% and Tau FP inhib -0.6%.
`COc1cc(CN2CCCC(C(=O)c3ccc4c5c(cccc35)CC4)C2)cc(OC)c1O` (configuration not stated) gave TRb-SRC2 inh -9.3%, TexasRed fluor 0.4%, Tau fibril ThT 28.2µM*, Tau fluor counter inconclusive, JMJD2E inh -24.3% and Tau FP inhib inconclusive.
For Cc1cc(/C=C2/NC(=O)N(c3ccccc3)C2=O)c(C)n1-c1cccnc1 the results were TRb-SRC2 inh 0.7%, TexasRed fluor -0.5%, Tau fibril ThT inconclusive, Tau fluor counter -17.1%, JMJD2E inh 20µM* and Tau FP inhib -1.2%.
Screening N#CCC(N)=C(C#N)C#N returned TRb-SRC2 inh 6.0%, TexasRed fluor -12.5%, Tau fibril ThT inconclusive, Tau fluor counter -24.0%, JMJD2E inh 7.94µM* and Tau FP inhib 7.6%.
`COc1ccc(C(=O)N(CC2CCCO2)C(C(=O)NCCC(C)C)c2ccc(C)cc2)cc1OC` (configuration not stated) gave TRb-SRC2 inh -12.3%, TexasRed fluor 0.0%, Tau fibril ThT 0.2%, Tau fluor counter 4.3%, JMJD2E inh 6.3% and Tau FP inhib 7.0%.
For COC(=O)CC1Oc2ccccc2-n2cc(-c3ccc(C)cc3)nc21 (configuration not stated) the results were TRb-SRC2 inh -2.2%, TexasRed fluor -6.7%, Tau fibril ThT -8.1%, Tau fluor counter -15.8% and Tau FP inhib -7.7%.
For COc1ccccc1-c1cn[nH]c1-c1ccc(OCc2ccc([N+](=O)[O-])cc2)cc1O the results were TRb-SRC2 inh -3.6%, TexasRed fluor -6.0%, Tau fibril ThT 4.5%, Tau fluor counter -23.7%, JMJD2E inh 0.1% and Tau FP inhib inconclusive.
Screening CCCCOc1ccc(Cn2c(=O)sc3ccccc32)cc1 returned TRb-SRC2 inh 8.0%, TexasRed fluor -0.3%, Tau fibril ThT -8.7%, Tau fluor counter -16.7% and Tau FP inhib -8.7%.
CCOC(=O)c1ccc(NC(=O)c2cn(-c3ccccc3)nc2-c2ccc(Br)cc2)cc1 was read as TRb-SRC2 inh 2.8%, TexasRed fluor -5.1%, Tau fibril ThT -13.7%, Tau fluor counter inconclusive and Tau FP inhib 17.8µM*.
O=c1[nH][nH]c(=S)n1-c1ccccc1C(F)(F)F was read as TRb-SRC2 inh 1.3%, TexasRed fluor -0.4%, Tau fibril ThT inconclusive, Tau fluor counter -3.1%, JMJD2E inh 6.31µM* and Tau FP inhib -6.0%.
Cc1nn(-c2ccccc2)c2c1C(c1ccccc1)C(C#N)=C(N)O2 (configuration not stated) was read as TRb-SRC2 inh -4.7%, TexasRed fluor -2.5%, Tau fibril ThT inconclusive, Tau fluor counter -18.5%, JMJD2E inh 1.3% and Tau FP inhib 5.2%.

Screening data: PubChem, National Center for Advancing Translational Sciences (NCATS)
